The campaign covered roughly 310,000 compounds. About 14,000 (4.5%) showed an effect of 50% or more. The effect is printed as a negative number. The full list was thinned out, with strong results kept by preference.
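Also: peak tail current of the secondary pulse compared with the same well before compound.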

human ether-à-go-go-related gene (hERG) potassium channel, sequence (Q12809 whole entry, looked up): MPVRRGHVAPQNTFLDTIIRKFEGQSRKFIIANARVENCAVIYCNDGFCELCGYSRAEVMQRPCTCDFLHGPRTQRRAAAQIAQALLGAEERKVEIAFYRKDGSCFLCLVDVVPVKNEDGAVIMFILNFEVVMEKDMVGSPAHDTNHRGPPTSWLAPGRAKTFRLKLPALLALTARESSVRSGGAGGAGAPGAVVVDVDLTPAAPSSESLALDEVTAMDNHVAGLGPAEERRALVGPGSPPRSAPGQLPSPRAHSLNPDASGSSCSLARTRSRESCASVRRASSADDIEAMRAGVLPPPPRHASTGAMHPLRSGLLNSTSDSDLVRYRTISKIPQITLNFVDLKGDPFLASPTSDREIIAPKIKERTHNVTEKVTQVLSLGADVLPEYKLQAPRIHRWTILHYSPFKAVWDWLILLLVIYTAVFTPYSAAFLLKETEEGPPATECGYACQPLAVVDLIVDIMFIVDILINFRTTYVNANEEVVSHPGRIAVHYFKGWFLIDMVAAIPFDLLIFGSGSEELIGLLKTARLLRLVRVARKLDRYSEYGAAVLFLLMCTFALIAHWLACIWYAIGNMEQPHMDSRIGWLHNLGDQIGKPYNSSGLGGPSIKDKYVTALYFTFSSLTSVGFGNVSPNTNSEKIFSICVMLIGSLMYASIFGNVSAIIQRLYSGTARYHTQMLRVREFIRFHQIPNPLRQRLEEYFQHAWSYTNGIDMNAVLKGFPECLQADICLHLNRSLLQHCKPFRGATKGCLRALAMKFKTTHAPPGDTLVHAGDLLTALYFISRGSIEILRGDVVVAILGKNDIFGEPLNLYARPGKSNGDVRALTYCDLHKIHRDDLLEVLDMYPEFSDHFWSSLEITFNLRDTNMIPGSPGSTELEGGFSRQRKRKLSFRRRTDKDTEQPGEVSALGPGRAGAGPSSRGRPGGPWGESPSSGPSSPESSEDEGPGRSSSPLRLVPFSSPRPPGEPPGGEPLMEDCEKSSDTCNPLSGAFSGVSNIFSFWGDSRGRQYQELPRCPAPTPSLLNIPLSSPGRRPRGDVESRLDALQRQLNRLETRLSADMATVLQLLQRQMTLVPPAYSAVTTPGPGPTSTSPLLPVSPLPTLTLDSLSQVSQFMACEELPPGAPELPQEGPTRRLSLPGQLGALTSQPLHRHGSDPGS

The assay concerns the target human ether-à-go-go-related gene (hERG) potassium channel (human, UniProt Q12809). Put plainly: primary screen, population patch clamp on CHO cells stably expressing hERG; higher = less effect of the substance.
As for `CCOc1ccc(/C=C2\SC(=S)N(CCCC(=O)NCCCN3CCOCC3)C2=O)cc1`, the “hERG current change (%, negative = inhibition) at 10uM” value amounted to -4.5%. Next, `O=C(O)C1=C[C@@H](c2ccc(Br)cc2)C[C@@H](OCc2ccc(CO)cc2)O1`: 18.2%; `C=CCN=C1CC(C)(C)CC(=O)/C1=C(\O)c1ccccc1`: -6.18%; `CCCCOC(=O)c1ccc(NC(=O)C(=O)NCCN(CC)CC)cc1`: -73.2%. Turning to `COC(=O)C1=C(O)/C(=C\c2ccc(CNC(=O)C(=O)Nc3ccc(C)c(C)c3)o2)N=C1C`, the “hERG current change (%, negative = inhibition) at 10uM” value is -17.8%. With `COc1ccc2c(c1)CCCN2S(=O)(=O)c1ccc(Cl)cc1` the figure was 9.65%.

In the case of `Cc1cc(C)cc(NC(=O)CSc2nnc(-c3ccccc3C)o2)c1`, the “hERG current change (%, negative = inhibition) at 10uM” value was found to be 3.37%.

As to `CCOc1ccc(C(=O)CCC(=O)N(CC)CC(=O)Nc2c(F)cccc2F)cc1`, the “hERG current change (%, negative = inhibition) at 10uM” value was -25.6%. In the case of `CCOC(=O)c1ccc(NC(=S)N2CCCC(C)C2)cc1` (centres unmarked), the “hERG current change (%, negative = inhibition) at 10uM” value is on record as -28.4%. With `CC(Sc1nc2cc(Cl)ccc2s1)C(=O)Nc1ccc2c(c1)OCO2` (centres unmarked) the figure was 6.08%; with `O=C(NCCc1cccc(Cl)c1)c1cc([N+](=O)[O-])ccc1Cl`, -51%.

For the molecule `CCOC(=O)Cc1cc(=O)c2c(=O)n(-c3ccccc3)[nH]c2[nH]1`, the “hERG current change (%, negative = inhibition) at 10uM” value is recorded as 9.55%. In the case of `CC(=O)N1c2ccc(S(=O)(=O)N3CCCC(C(=O)N4CCCCC4)C3)cc2CC1C` (centres unmarked), the “hERG current change (%, negative = inhibition) at 10uM” value is listed as 19.2%. `COCCNC(=O)c1ccc(CS(=O)(=O)c2c(Cl)cccc2Cl)o1`: the “hERG current change (%, negative = inhibition) at 10uM” value is reported as 0.994%. Take `CN1CC(C(=O)c2ccc(F)cc2)C(c2c(F)cccc2Cl)C1` (centres unmarked): the “hERG current change (%, negative = inhibition) at 10uM” value was -65.7%. For the molecule `Cc1cc(C)c2nc(N3CCC(C(=O)NCc4ccccn4)CC3)sc2c1`, the “hERG current change (%, negative = inhibition) at 10uM” value was -25.3%.

As to `CC(C)(/C=N/O)N(O)C=C1C=CC(=O)C=C1`, the “hERG current change (%, negative = inhibition) at 10uM” value is 5.81%.

Consider `Cc1cc(=O)[nH]c(N2CCN(C(=O)c3ccco3)CC2)n1`, for which the “hERG current change (%, negative = inhibition) at 10uM” value was 14%.

For the molecule `CCOC(=O)c1cc(-c2ccncc2)nc2c1c(C)nn2C`, the “hERG current change (%, negative = inhibition) at 10uM” value is -14.8%. As for `COc1cccc(C(=O)NCC2CCCN2S(=O)(=O)c2ccccc2)c1` (centres unmarked), the “hERG current change (%, negative = inhibition) at 10uM” value was 2.72%. Regarding `CC(=O)c1cccc(OCC(O)CNCCOc2ccc(C)cc2)c1` (centres unmarked), the “hERG current change (%, negative = inhibition) at 10uM” value is reported as -36.5%. For `CCN1CCC2(CCN(C(=O)c3cc(COc4cc(C)ccc4C)on3)C2)C1` (centres unmarked), the “hERG current change (%, negative = inhibition) at 10uM” value was -54.8%.

With `O=C1NC(=NCc2ccccc2)S/C1=C\c1ccccc1`, the “hERG current change (%, negative = inhibition) at 10uM” value was 23.8%. With `CN(Cc1ccc(OCC(O)CN(C)Cc2ccccc2)cc1)Cc1nccn1C` (centres unmarked) the figure was -4.14%; with `CC1CCCC(NC(=O)CCn2c(=O)oc3ccccc32)C1C` (centres unmarked), -18.4%; with `Cc1ccc(S(=O)(=O)N2CCN(CC(=O)N/N=C/c3ccc(C)o3)CC2)cc1`, -38.9%. As for `O=C(CCC(=O)c1ccc[nH]1)c1ccc(Cl)cc1`, the “hERG current change (%, negative = inhibition) at 10uM” value was -5.4%. In the case of `Cc1ccc(S(=O)(=O)Nc2ccc(-n3c(C)nc4ccccc4c3=O)cc2)cc1`, the “hERG current change (%, negative = inhibition) at 10uM” value is recorded as -49.4%. Next, `COC(=O)C1=C(c2ccc(OC)c(OC)c2)C[C@@H]2CC[C@H]1N2C(=O)NCCOc1ccccc1Cl`: -12.7%; `CCn1cc(C(=O)NCCCN2CC(C)CC(C)C2)c(=O)c2cc(S(=O)(=O)N(C)C3CCCCC3)ccc21` (centres unmarked): -84.3%; `CCOc1ccc(Nc2ncnc(N)n2)cc1`: 10.3%. `Cc1cc(Nc2ccc3c(c2)OCCO3)n2ncnc2n1`: the “hERG current change (%, negative = inhibition) at 10uM” value is -42.7%.

Turning to `CCOC(=O)C1CCN(S(=O)(=O)c2ccc(Cl)nc2)CC1`, the “hERG current change (%, negative = inhibition) at 10uM” value was -2.6%. For `CN1CCC(=O)N([C@H](CO)c2ccccc2)CC1`, the “hERG current change (%, negative = inhibition) at 10uM” value is reported as 3.76%.

For the molecule `O=C1N=C(N2CCCC2C(=O)O)S/C1=C\c1ccco1` (centres unmarked), the “hERG current change (%, negative = inhibition) at 10uM” value was 35%. Take `COc1ccc(C2c3ccc4ccccc4c3Oc3ncn(Cc4ccco4)c(=N)c32)cc1OC` (centres unmarked): the “hERG current change (%, negative = inhibition) at 10uM” value was -62.9%.

As to `COc1ccc(-c2csc(N(CCCN(C)C)C(=O)c3cccs3)n2)cc1.Cl`, the “hERG current change (%, negative = inhibition) at 10uM” value is -73.9%.

On to `Cc1cccc(Nc2sc(C(=O)c3cc4cc(Cl)ccc4o3)c(N)c2C#N)c1`, for which the “hERG current change (%, negative = inhibition) at 10uM” value is recorded as -2.78%. For `Cc1cc(C)c2nc(N(CCCN(C)C)C(=O)c3ccc4c(c3)OCCO4)sc2c1.Cl`, the “hERG current change (%, negative = inhibition) at 10uM” value is on record as -51.2%. Regarding `Cc1ccc(-c2c(NC(=O)c3ccco3)oc3ccccc3c2=O)cc1`, the “hERG current change (%, negative = inhibition) at 10uM” value was determined as 10.1%.

On to `Cc1ccc2c(ccc(=S)n2C)c1`, for which the “hERG current change (%, negative = inhibition) at 10uM” value is 22.1%.

(Values after PMC4336329 (PLoS ONE, 2015).)
